Screening data deposited in PubChem by National Center for Advancing Translational Sciences (NCATS).
Nrf2 block = Nrf2 pathway inhibition. 2.1% of 360,000 active. Potency, µM (doses to about 46 µM), actives largely listed as inhibitors. A549 ARE-Fluc reporter, luciferase luminescence, 18-24 h; also: nearly all actives have a fitted effect of over 60% in size
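Reporter: ARE-Fluc in A549. Exposure: 18-24 h, 37 °C, 5% CO2, 5% FBS OPTI-MEM. Readouts: fluorescent cytotoxicity (CellTiter-Fluor), then luminescent Nrf2 signal after BugLite.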
ATXN viability = viability counter-screen for ATXN expression inhibitors; S2 cells (HEK-293 line with an ATXN2-luciferase reporter) viability, CellTiter-Fluor protease fluorescence, 24 h; Potency, µM (series often up to 56.7 µM), most hits filed as cytotoxic; 0.49% of 400,000 active; also: nearly all actives have a fitted effect of over 40% in size
Nrf2 ARE act = activators of Nrf2 (ARE) signaling; AREc32 ARE-luciferase reporter (MCF7-derived line), luminescence, 24 h; Potency, µM (series often up to 46.1 µM), most hits filed as activators; 0.31% of 410,000 active; AID 624171; also: nearly all actives have a fitted effect of over 65% in size
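AREc32 cells carrying an ARE-driven firefly luciferase, 1000 cells/well in OPTI-MEM with 5% FBS, dosed after overnight attachment and incubated 24 hr at 37 deg C. Steady-Glo luminescence read after 30 min at RT.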
ATXN2 expr inh = ATXN2 expression inhibition | HEK-293 ATXN2-luciferase reporter, luminescence, 24 h | Potency, µM (top dose mostly 57 µM), actives largely listed as inhibitors | 0.72% of 360,000 active; also: nearly all actives have a fitted effect of over 55% in size
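qHTS (up to 57 uM final) was run with 24 h compound exposure of reporter cells at 37 °C. Each well was multiplexed: SteadyGlo luminescence measured ATXN2-luciferase expression after a fluorogenic Gly-Phe-AFC viability readout (25 uM final).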
A549 viability = A549 cytotoxicity, counter-screen for Nrf2 inhibitors; A549 ARE-Fluc cells, CellTiter-Fluor viability, 18-24 h; Potency, µM (titrated, usually from 46 µM), usual class: inhibitors; 0.16% of 390,000 active; AID 504648
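Cytotoxicity counterscreen: CellTiter-Fluor fluorescence was measured in A549 ARE_Fluc cells after 18-24 h of compound exposure in a concentration series. The subsequent BugLite luminescent read reports ARE-luciferase activity.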
Numbers stand for hits; . = inactive; ? = inconclusive; / = not tested or not shown; [ ] = remark or other dose. Compounds with a hit are over-represented: about 2.9% of the library has one in this group of screens. Calls follow the shape of the dose curve; as a rule, active = well fitted curve in the direction sought with a large enough effect; inconclusive = small, poorly fitted or top-dose-only effect, or another doubt; inactive = no such curve, though single readings can be large; an effect the other way counts as inactive or inconclusive.

SMILES	Nrf2 block	ATXN viability	Nrf2 ARE act	ATXN2 expr inh	A549 viability
COc1cc2nc(N(C)C)c(CNCc3cccc4ccccc34)cc2c(OC)c1OC	/	.	/	/	/
C[C@@H]1CN([C@@H](C)CO)C(=O)c2cc(Br)cnc2O[C@@H]1CN(C)Cc1ccc(Oc2ccccc2)cc1	/	25µM	.	.	/
C[C@H](CCC(=O)O)[C@H]1CCC2C3C[C@H](O)[C@@H]4C[C@H](O)CC[C@]4(C)C3CC[C@@]21C (some centres not stated)	/	/	/	.	/
O=C(c1ccc([N+](=O)[O-])cc1)N(Cc1ccco1)c1ccccn1	.	.	.	.	.
CCN(CC)CCN	/	.	/	.	/
CN1C(=O)C(C)(C)c2cc(S(=O)(=O)NCc3ccc(C(=O)Nc4ccc(Cl)cc4)cc3)ccc21	18.4µM	/	.	/	.
O=C(CSc1cccc2cccnc12)Nc1cccc(S(=O)(=O)N2CCOCC2)c1	.	.	.	.	.
O=C(Nc1ccc(Cl)cc1)N1CCN(c2ccc3nnc(-c4ccc(F)cc4)n3n2)CC1	20.6µM	?	.	?	?
O=C(NCc1ccccc1)c1c(Cl)nc(Cl)c(Cl)c1Cl	.	/	10µM	.	.
Cc1ccc(C(=O)NCC(=O)OC(C(=O)Nc2cc(C(F)(F)F)ccc2Cl)c2ccccc2)cc1 (configuration not stated)	?	/	/	/	.
Cc1ccccc1C(=O)c1ccc(Nc2ccc(Br)cc2N)cc1Cl	/	/	/	.	/
Cc1ccc(F)cc1S(=O)(=O)NCc1nc(N2CCCC2)c2cccc(C)c2n1	/	.	/	/	/
Cc1ccc(NC(=O)c2cccs2)cc1[N+](=O)[O-]	?	.	14µM	.	.
O=C(CCc1c[nH]c2ccccc12)N1CCC(n2c(C3CCCO3)nc3cc(C(F)(F)F)ccc32)CC1 (configuration not stated)	/	.	/	/	/
CC(C)C(=O)NC(c1ccccc1)c1cc([N+](=O)[O-])c2cccnc2c1O (configuration not stated)	?	.	.	?	.
CCOCCCNC(=O)c1[nH]c2cc(OC)ccc2c1Sc1ccccc1	25.9µM	.	.	.	.
CC[C@H](C)C1OC(=O)[C@@H](C)[C@@H](CC)NC(=O)[C@H](C)N(C)C(=O)C(C)(C)C(=O)C(C)NC(=O)[C@H](Cc2ccc(OC)cc2)N(C)C(=O)[C@H](C(C)C)N(C)C(=O)CNC(=O)[C@H](CC(C)C)N(C)C(=O)CNC1=O (some centres not stated)	/	?	.	?	/
COCCN(Cc1cc2c(C)cc(C)cc2nc1Cl)C(=O)c1ccccc1F	18µM	.	.	/	?
CCOC(=O)C1=CCC2c3c(c4ccccc4n3C)C(=O)C1N2C(=O)OC(C)(C)C (configuration not stated)	15µM	.	.	.	?
COc1ccccc1-c1cc2nc(-c3ccccc3)cc(N3CCN(C(=O)c4ccco4)CC3)n2n1	/	?	.	13µM	/
COc1cc(/C=N/NC(=O)/C(=C/c2ccccc2)CCO)ccc1O	.	?	.	.	.
COc1ccccc1-c1nnc(NC(=O)CCS(=O)(=O)c2ccc(F)cc2)o1	/	?	22µM	/	/
CCc1ccccc1S(=O)(=O)Cc1ccc(C(=O)NCCc2ccc(Cl)cc2)o1	23µM	/	.	?	?
CN(C)c1ccc(C=c2c3cc([N+](=O)[O-])ccc3n3c2cc(-c2ccccc2)[n+]3C)cc1	8.2µM	/	.	28µM	?
NC(N)=N/N=C/c1ccc(OCc2ccccc2)c(OCc2ccccc2)c1	.	22.4µM	.	22.4µM	.
SMILES	Nrf2 block	ATXN viability	Nrf2 ARE act	ATXN2 expr inh	A549 viability
COCCCNC(=O)c1ccc(-n2c(-c3ccccc3)cc3c2CCCCC3)cc1	?	?	?	.	.
Cc1ccc(N2CCN(S(=O)(=O)c3ccc4c(c3)CC(=O)N4)CC2)cc1	.	/	/	/	.
CN(Cc1ccccc1)C(=O)C1CCC(CNS(=O)(=O)c2ccc3c(c2)CCCC(=O)N3)CC1 (configuration not stated)	?	.	.	.	.
COc1ccccc1C1CN(Cc2ccc(Sc3nncn3C)o2)Cc2ccccc2O1 (configuration not stated)	/	.	/	/	/
O=C(CNC(=O)C1COc2ccccc2O1)N/N=C/c1ccc(O)cc1O (configuration not stated)	?	.	.	13µM	.
COc1cc(-c2cc(N)n(S(=O)(=O)c3ccc(F)cc3)n2)cc(OC)c1OC	?	.	.	.	.
CC1CCN(Cc2c(C(=O)N/N=C/c3ccc(OC(C)C)cc3)nnn2-c2nonc2N)CC1	23.1µM	.	.	.	?
